Values joined by “and” are separate entries in the source; they are usually repeats but may differ in a detail not shown here. Equal entries are not always repeated. Records with an inconclusive call do not appear. Active and inactive are the calls of the source. Unless noted, calls come from the whole dose curve; as a rule, active = well fitted curve in the direction sought with a large enough effect; inconclusive = small, poorly fitted or top-dose-only effect, or another doubt; inactive = no such curve, though single readings can be large; an effect the other way counts as inactive or inconclusive. Non-standard residues stand in square brackets, D forms with d. Residues, ends and D or L forms follow the SMILES beside them. *: point of attachment. Sta = CC(C)C[C@H](N)[C@@H](O)CC(=O)O; Isovaleryl = CC(C)CC(=O)*

Results on eight molecules are retold here after PubChem BioAssay (NCATS).

Experiment [1] is described as follows: qHTS profiling of the MIPE4 collection as inhibitors of Plasmodium falciparum (DD2) proliferation (AID 743345; call rule not given here). The following applies: P. falciparum Dd2 in erythrocytes, SYBR Green DNA, 72 h; at 28.5 µM (top of the series) unless noted. A digest of the protocol: (§1)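 Parasite DNA was quantified by SYBR Green I fluorescence (ex 485, em 535 nm) after overnight lysis in saponin/Triton buffer at room temperature. Cultures at 0.3% parasitemia and 2.5% hematocrit were first exposed to compound for 72 h at 37 C; signals were normalised to artemisinin (0.29 uM) and vehicle wells.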

Experiment [2] is described as follows: qHTS profiling of the MIPE4 collection as inhibitors of Plasmodium falciparum (DD2) proliferation (Rep 2) (AID 743346; call rule not given here). The following applies: P. falciparum Dd2 in erythrocytes, SYBR Green DNA, 72 h; at 28.5 µM (top of the series) unless noted. The gist of the method: as §1
For orientation: Quantitative high-throughput screening tests each substance at several concentrations.

Experiment [3] in a line: qHTS profiling of the MIPE4 collection as inhibitors of Plasmodium falciparum (HB3) proliferation (AID 743347; call rule not given here;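 note: plate controls were DMSO vehicle wells for no effect and artemisinin wells for full effect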). The following applies: P. falciparum HB3 in erythrocytes, SYBR Green DNA, 72 h; at 28.5 µM (top of the series) unless noted. The gist of the method: as §1
Experiment [4] is described as follows: High-throughput drug toxicity screening in the BPDCN cell line Gen2.2 (AID 1224824; call rule not given here;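 note: cells exposed to compounds for 48 h before reading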). As to conditions: Gen2.2 BPDCN cells; at 45.8 µM (top of the series) unless noted. A digest of the protocol: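 Seed 500 exponentially growing Gen2.2 cells/well; add compounds by pin tool; incubate 48 h, 37 °C, 5% CO2; add CellTiter-Glo, 15 min RT; read luminescence. % activity vs DMSO (100%) and bortezomib (0%).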

A short description of experiment [5]: High-throughput drug toxicity screening in the BPDCN cell line Cal-1 (AID 1224825; call rule not given here). The following applies: Cal-1 BPDCN cell viability, qHTS; at 45.8 µM (top of the series) unless noted. A digest of the protocol: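 CellTiter-Glo luminescence after 48 h compound exposure; percent activity scaled with DMSO as 100% and bortezomib (9.2 uM final) as 0%. Cal-1 cells seeded at 500/well in RPMI, 10% FBS, no phenol red.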

Experiment [6] in a line: qHTS assay for measurement of the activity of small molecule inhibitors on Zika virus induced Caspase-3 activity in human iPSC derived neural progenitor cells (hNPCs) (AID 1224857). Note: % of control where 0% means no effect; nearly all actives have a fitted effect of over 65% in size. The gist of the method:
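Pretreat hNPCs with compound 1 h; infect ZIKV 2 FFU/cell; 6 h 37 C, 5% CO2; Caspase-Glo 3/7, 30 min RT; luminescence; normalize to no-virus and virus-only wells.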

The nature of experiment [7]: qHTS assay for measurement of the activity of small molecule inhibitors on Zika virus induced Caspase-3 activity in human astrocytoma cells (AID 1224859).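 Note: plate controls were ZIKV-infected untreated cells for no effect and uninfected cells for full effect.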 A digest of the protocol:
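Human SNB-19 astrocytoma cells in RPMI 1640 with 10% FBS receive compound one hour ahead of Zika virus at 2 FFU/cell. After 6 h infection, caspase-3/7 activity is detected by Caspase-Glo luminescence.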

A short description of experiment [8]: qHTS Screen of the MIPE 4.0 Collection Against Ewings Sarcoma (RDES) (AID 1259252). Note: nearly all actives have a fitted effect of over 35% in size. Note: potency is the fitted concentration of half-maximal effect. The gist of the method: (§2)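 Dose series incubated 48 h with cells in RPMI plus 5% FBS, glutamine and penicillin/streptomycin; cell viability then quantified via CellTiter-Glo.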
Experiment [9] is described as follows: qHTS Screen of the MIPE 4.0 Collection Against Ewings Sarcoma (TC71) (AID 1259253). Note: nearly all actives have a fitted effect of over 40% in size. Note: potency is the fitted concentration of half-maximal effect. The gist of the method:
as §2

The nature of experiment [10]: qHTS Screen of the MIPE 4.0 Collection Against Ewings Sarcoma (EW8) (AID 1259255).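 For viability: 100% = DMSO-treated cells and 0% = medium-only wells without cells.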 Note: nearly all actives have a fitted effect of over 35% in size. Note: potency is the fitted concentration of half-maximal effect. A digest of the protocol:
as §2

Experiment [11] is described as follows: qHTS Screen of the MIPE 4.0 Collection Against Ewings Sarcoma (TC32) (AID 1259256). Note: nearly all actives have a fitted effect of over 45% in size. Note: potency is the fitted concentration of half-maximal effect. A digest of the protocol: as §2
Experiment [12] is described as follows: qHTS assay to identify small molecule inhibitors of chordoma cells - UCH-1 (AID 1259355). Note: nearly all actives have a fitted effect of over 55% in size. Note: potency is the fitted concentration of half-maximal effect. A digest of the protocol: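 Screening used approved and investigational drugs in 15-point titration against 800 seeded cells per well. A fixed combination of auranofin with camptothecin, doxorubicin, rubitecan and topotecan followed compound addition, and growth was scored by CellTiter-Glo after 48hr.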

The nature of experiment [13]: qHTS assay to identify small molecule inhibitors of chordoma cells - UCH-2 (AID 1259356). Note: potency is the fitted concentration of half-maximal effect.
Experiment [14] in a line: P-glycoprotein substrates identified in KB-3-1 adenocarcinoma cell line, qHTS therapeutic library screen (AID 1346986). Note: nearly all actives have a fitted effect of over 60% in size. A digest of the protocol:
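Viability by CellTiter-Glo after 72 h compound exposure at 37 degree C, 5% CO2. Cytotoxic call: curve class -1.1 to -2.4, maximum response >50%, AC50 < 10 uM, compared across KB-3-1 and P-gp-overexpressing KB-8-5-11.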

A short description of experiment [15]: Identifying Small Molecule Inhibitors of Pancreatic Cancer Stem Cells (A2780, Spheroid) (AID 1259357).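 Note: spheroids pre-formed over 14 days in stem cell medium on hydrogel; compound exposure lasted 48 h before the ATP luminescence read; 100% = DMSO treated cells and 0% = wells without cells.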 As to conditions: Potency: A2780 spheroid viability. A digest of the protocol: (§3)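 Spheroids grown 14 days in stem cell media on hydrogel-coated nonadherent plates; 2D lines seeded directly. Compounds added after 4 h attachment, 48 h at 37C, 5% CO2; CellTiter-Glo luminescence normalized to DMSO (no inhibition) and no-cell wells (full inhibition).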

Experiment [16] is described as follows: Identifying Small Molecule Inhibitors of Pancreatic Cancer Stem Cells (SN12C, Adherent) (AID 1259358).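 Note: cell survival measured after 48 h of compound exposure.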 The gist of the method:
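Endpoint: ATP-based luminescence, 48 h drug exposure. Bortezomib at 9.2 uM final as full-kill control; DMSO vehicle as negative control; activity normalized between vehicle and cell-free wells.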

Experiment [17] is described as follows: Identifying Small Molecule Inhibitors of Pancreatic Cancer Stem Cells (SN12C, Spheroid) (AID 1259360).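 Note: 100% = DMSO-treated cells and 0% = wells without cells.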 As to conditions: Potency: SN12C spheroid viability. The gist of the method:
as §3

Turning to `CCCCC(CC)COC(=O)C(C#N)=C(c1ccccc1)c1ccccc1` (configuration not stated), the parasite growth remaining, % of DMSO control (lower = more inhibition) in experiment [1] turned out to be 18.3%. The molecule further gave a parasite growth, % of control (lower = inhibition) in experiment [2] of 11.9%. Besides, in experiment [3], the growth, % of control is 7.29%. Moreover, the cell viability, % of control (lower = more cytotoxic) in experiment [4] is 157%. Moreover, the viability (% of control) in experiment [5] came to 112%. The Potency entry in experiment [6], in experiment [7], in experiment [8], in experiment [9], in [10] and in experiment [11] was “inactive” in each case. Moreover, the Potency entry in experiment [12], in experiment [13] and in experiment [14] was “inactive” each time.
`CN(C)c1ccc2nc3ccc(=[N+](C)C)cc-3sc2c1`: the parasite growth remaining, % of DMSO control (lower = more inhibition) in experiment [1] was 16.9% and 18.5%. In addition, the parasite growth, % of control (lower = inhibition) in experiment [2] is 6.81% and 13.3%. Moreover, the growth, % of control in [3] is 43.4% and 10.1%. For the same molecule, in experiment [4], the cell viability, % of control (lower = more cytotoxic) came out at 10.9%. Further, the viability (% of control) in [5] stood at 8.34%. Moreover, the Potency result in experiment [6] and in experiment [7] was “inactive” each time. Besides, the Potency was 2.35 µM (active) in experiment [8]; 3.72 µM (active) in experiment [9]; 4.69 µM (active) in experiment [10]; 9.35 µM (active) in experiment [11]; 7.94 µM (active) in experiment [12]; 14.6 µM (active) in experiment [13].
Regarding `COc1cc2c(cc1OC)C1CC(=O)C(CC(C)C)CN1CC2` (configuration not stated), the parasite growth remaining, % of DMSO control (lower = more inhibition) in experiment [1] is 7.77%. Besides, in experiment [2], the parasite growth, % of control (lower = inhibition) was found to be 77.8%. This molecule had a growth, % of control in [3] of 67.9%. In addition, the cell viability, % of control (lower = more cytotoxic) in experiment [4] was found to be 141%. Also, in experiment [5], the viability (% of control) was 100%. For the same molecule, the Potency result in [6], in [7], in experiment [8], in experiment [9], in experiment [10] and in [11] was “inactive” throughout.
In the case of `CC(C)CC(=O)N[C@H](C(=O)N[C@H](C(=O)N[C@@H](CC(C)C)[C@@H](O)CC(=O)N[C@@H](C)C(=O)N[C@@H](CC(C)C)[C@@H](O)CC(=O)O)C(C)C)C(C)C` (Isovaleryl-VV[Sta]A[Sta]-OH), the parasite growth remaining, % of DMSO control (lower = more inhibition) in [1] was 99.1%. In experiment [2], this molecule returned a parasite growth, % of control (lower = inhibition) of 58.8%. The molecule further gave a growth, % of control in [3] of 64.1%. The cell viability, % of control (lower = more cytotoxic) in [4] was 72.5%. For the same molecule, the viability (% of control) in experiment [5] is 39.4%. The Potency entry in experiment [6], in experiment [7], in [8], in experiment [9], in experiment [10] and in experiment [11] was “inactive” each time. The Potency result in [12] and in [13] was “inactive” each time.
With `O=C(O)CCNC(=O)c1ccc(N=Nc2ccc(O)c(C(=O)O)c2)cc1`, the parasite growth remaining, % of DMSO control (lower = more inhibition) in [1] stood at 108%. The molecule also showed a parasite growth, % of control (lower = inhibition) in [2] of 88.5%. This molecule also came in with a growth, % of control in experiment [3] of 73.4%. The cell viability, % of control (lower = more cytotoxic) in [4] came out at 171%. Further, the viability (% of control) in experiment [5] is 130%. The Potency result in [6], in experiment [7], in [12] and in experiment [13] was “inactive” throughout. In addition, the Potency in experiment [8] and in [9] was 9.35 µM (active) throughout.
For `CCOC(=O)C1=C(O)C(=O)N(Cc2ccccc2)C1`, the parasite growth remaining, % of DMSO control (lower = more inhibition) in [1] came to 104%. Also, the parasite growth, % of control (lower = inhibition) in [2] worked out at 91%. In addition, in experiment [3], the growth, % of control stood at 93.7%. Also, the cell viability, % of control (lower = more cytotoxic) in experiment [4] amounted to 81.5%. In addition, the viability (% of control) in [5] amounted to 112%. The Potency result in [6], in experiment [7], in experiment [8], in experiment [9], in experiment [10] and in experiment [15] was “inactive” each time. Besides, the Potency result in [16] and in experiment [17] was “inactive” in each case.
`O=P(O)(O)C(O)(Cn1ccnc1)P(=O)(O)O` yielded a parasite growth, % of control (lower = inhibition) in experiment [2] of 94.2% [at 9.64 µM]. In experiment [4], the cell viability, % of control (lower = more cytotoxic) stood at 109% [at 23.2 µM]. Moreover, in experiment [5], the viability (% of control) came out at 108% [at 23.2 µM]. Besides, the Potency result in experiment [6], in experiment [7], in experiment [8], in experiment [9], in [10] and in [11] was “inactive” throughout. Moreover, the Potency entry in experiment [12] and in experiment [13] was “inactive” throughout.
On to `CCC[C@@H]1C[C@@H](C(=O)N[C@@H]([C@H]2O[C@H](SC)[C@H](O)[C@@H](O)[C@H]2O)[C@@H](C)O)N(C)C1`, for which the parasite growth remaining, % of DMSO control (lower = more inhibition) in experiment [1] turned out to be 50.3%. For the same molecule, the parasite growth, % of control (lower = inhibition) in experiment [2] was determined as 67.1%. In [3], this molecule showed a growth, % of control of 66.3%. In addition, in experiment [4], the cell viability, % of control (lower = more cytotoxic) worked out at 191%. Further, in [5], the viability (% of control) stood at 114%. The Potency entry in [6], in experiment [7], in experiment [8], in [10], in experiment [11] and in experiment [13] was “inactive” in each case.
